According to PubChem BioAssay AID1159580 (chemical genetic matrix, 2015):
In all, about 5,500 compounds went through this assay and about 2,000 (36%) were called active. Another 18% or so got no clear call; they are omitted. The list shows a part of the results. A number with no mark means an inactive call. No stated cut-off is given here; in the data, active means normalized growth mostly below about 0.91 (no sharp cut-off); inconclusive means no clear call, values can overlap the other calls; inactive means mostly above about 0.92.

Assay: chemical genetic growth profiling, strain panel (AID 1159580);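 further: tested at 20 µM; growth read once vehicle control cultures reached saturation at 30 °C; 1 = growth at the plate median or of vehicle wells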
Conditions: growth OD

CCCc1nn(C)c2c(=O)[nH]c(-c3cc(S(=O)(=O)N4CCN(C)CC4)ccc3OCC)nc12
normalized growth (S. cerevisiae deletion strains, locus YJR075W, strain HOC1, stronger effect = lower value): 1.02
normalized growth (S. cerevisiae deletion strains, locus YKL009W, strain mrt4, stronger effect = lower value): 1.01
normalized growth (S. cerevisiae deletion strains, locus YKL068W, stronger effect = lower value): 0.995
normalized growth (S. cerevisiae deletion strains, locus YKL085W, strain MDH1 (second series), stronger effect = lower value): 0.996
normalized growth (S. cerevisiae deletion strains, locus YKL085W, strain MDH1, stronger effect = lower value): 0.996
normalized growth (S. cerevisiae deletion strains, locus YKL160W, strain elf1, stronger effect = lower value): 0.999
normalized growth (S. cerevisiae deletion strains, locus YKL190W, strain CNB1, stronger effect = lower value): 1.02
normalized growth (S. cerevisiae deletion strains, locus YKR001C, strain vps1, stronger effect = lower value): 0.64 (active)
normalized growth (S. cerevisiae deletion strains, locus YKR026C, strain gcn3, stronger effect = lower value): 1
normalized growth (S. cerevisiae deletion strains, locus YKR091W, strain srl3, stronger effect = lower value): 0.987
normalized growth (S. cerevisiae deletion strains, locus YLL001W, strain dnm1, stronger effect = lower value): 0.992
normalized growth (S. cerevisiae deletion strains, locus YLL026W, stronger effect = lower value): 0.985
normalized growth (S. cerevisiae deletion strains, locus YLL041C, strain sdh2, stronger effect = lower value): 0.992
normalized growth (S. cerevisiae deletion strains, locus YLR027C, strain aat2, stronger effect = lower value): 0.992
normalized growth (S. cerevisiae deletion strains, locus YLR039C, strain RIC1, stronger effect = lower value): 1.02
normalized growth (S. cerevisiae deletion strains, locus YLR058C, strain SHM2, stronger effect = lower value): 1.02
normalized growth (S. cerevisiae deletion strains, locus YLR102C, strain apc9, stronger effect = lower value): 0.988
normalized growth (S. cerevisiae deletion strains, locus YLR113W, strain HOG1, stronger effect = lower value): 1.03
normalized growth (S. cerevisiae deletion strains, locus YLR221C, strain rsa3, stronger effect = lower value): 0.988
normalized growth (S. cerevisiae deletion strains, locus YLR258W, strain gsy2, stronger effect = lower value): 0.984
normalized growth (S. cerevisiae deletion strains, locus YLR262C, strain YPT6 (second series), stronger effect = lower value): 0.986
normalized growth (S. cerevisiae deletion strains, locus YLR262C, strain YPT6, stronger effect = lower value): 1.05
normalized growth (S. cerevisiae deletion strains, locus YLR268W, strain sec22, stronger effect = lower value): 0.993
normalized growth (S. cerevisiae deletion strains, locus YLR320W, strain mms22, stronger effect = lower value): 0.986
normalized growth (S. cerevisiae deletion strains, locus YLR330W, strain CHS5, stronger effect = lower value): 1.02
normalized growth (S. cerevisiae deletion strains, locus YLR342W, strain FKS1 (second series), stronger effect = lower value): 1.03
normalized growth (S. cerevisiae deletion strains, locus YLR342W, strain FKS1, stronger effect = lower value): 0.99
normalized growth (S. cerevisiae deletion strains, locus YLR357W, strain rsc2, stronger effect = lower value): 0.983
normalized growth (S. cerevisiae deletion strains, locus YLR370C, strain arc18, stronger effect = lower value): 0.988
normalized growth (S. cerevisiae deletion strains, locus YLR371W, strain rom2, stronger effect = lower value): 0.978
normalized growth (S. cerevisiae deletion strains, locus YLR384C, strain iki3, stronger effect = lower value): 0.981
normalized growth (S. cerevisiae deletion strains, locus YLR418C, strain cdc73, stronger effect = lower value): 0.987
normalized growth (S. cerevisiae deletion strains, locus YML016C, strain PPZ1, stronger effect = lower value): 1.02
normalized growth (S. cerevisiae deletion strains, locus YML032C, strain rad52, stronger effect = lower value): 1
normalized growth (S. cerevisiae deletion strains, locus YML120C, strain ndi1, stronger effect = lower value): 0.995
normalized growth (S. cerevisiae deletion strains, locus YML124C, strain tub3, stronger effect = lower value): 0.99
normalized growth (S. cerevisiae deletion strains, locus YMR058W, strain fet3, stronger effect = lower value): 0.999
normalized growth (S. cerevisiae deletion strains, locus YMR078C, strain ctf18, stronger effect = lower value): 1.01
normalized growth (S. cerevisiae deletion strains, locus YMR125W, strain sto1, stronger effect = lower value): 0.981
normalized growth (S. cerevisiae deletion strains, locus YMR129W, stronger effect = lower value): 0.974
normalized growth (S. cerevisiae deletion strains, locus YMR205C, strain PFK2, stronger effect = lower value): 0.981
normalized growth (S. cerevisiae deletion strains, locus YMR223W, strain ubp8, stronger effect = lower value): 1
normalized growth (S. cerevisiae deletion strains, locus YMR231W, strain pep5, stronger effect = lower value): 0.988
normalized growth (S. cerevisiae deletion strains, locus YMR263W, strain SAP30, stronger effect = lower value): 1.03
normalized growth (S. cerevisiae deletion strains, locus YMR307W, strain GAS1, stronger effect = lower value): 1.1
normalized growth (S. cerevisiae deletion strains, locus YNL067W, strain RPL9B, stronger effect = lower value): 1.03
normalized growth (S. cerevisiae deletion strains, locus YNL071W, strain lat1, stronger effect = lower value): 0.991
normalized growth (S. cerevisiae deletion strains, locus YNL128W, strain TEP1, stronger effect = lower value): 1.02
normalized growth (S. cerevisiae deletion strains, locus YNL153C, strain GIM3, stronger effect = lower value): 1.02
normalized growth (S. cerevisiae deletion strains, locus YNL183C, strain NPR1, stronger effect = lower value): 0.978
normalized growth (S. cerevisiae deletion strains, locus YNL209W, strain ssb2, stronger effect = lower value): 0.99
normalized growth (S. cerevisiae deletion strains, locus YNL233W, strain BNI4, stronger effect = lower value): 1.02
normalized growth (S. cerevisiae deletion strains, locus YNL248C, strain rpa49, stronger effect = lower value): 0.981
normalized growth (S. cerevisiae deletion strains, locus YNL250W, strain rad50, stronger effect = lower value): 0.995
normalized growth (S. cerevisiae deletion strains, locus YNL271C, strain bni1, stronger effect = lower value): 0.99
normalized growth (S. cerevisiae deletion strains, locus YNL298W, strain CLA4, stronger effect = lower value): 0.984
normalized growth (S. cerevisiae deletion strains, locus YNL307C, strain MCK1, stronger effect = lower value): 0.995
normalized growth (S. cerevisiae deletion strains, locus YNL322C, strain KRE1 (second series), stronger effect = lower value): 0.982
normalized growth (S. cerevisiae deletion strains, locus YNL322C, strain KRE1, stronger effect = lower value): 1.01
normalized growth (S. cerevisiae deletion strains, locus YNR049C, strain mso1, stronger effect = lower value): 0.992
normalized growth (S. cerevisiae deletion strains, locus YNR052C, strain pop2, stronger effect = lower value): 1
normalized growth (S. cerevisiae deletion strains, locus YOL006C, strain TOP1, stronger effect = lower value): 1.1
normalized growth (S. cerevisiae deletion strains, locus YOL012C, strain htz1): 0.868
normalized growth (S. cerevisiae deletion strains, locus YOL147C, strain pex11, stronger effect = lower value): 0.985
normalized growth (S. cerevisiae deletion strains, locus YOR001W, strain rrp6, stronger effect = lower value): 0.999
normalized growth (S. cerevisiae deletion strains, locus YOR061W, strain CKA2, stronger effect = lower value): 1.02
normalized growth (S. cerevisiae deletion strains, locus YOR069W, strain VPS5, stronger effect = lower value): 1.02
normalized growth (S. cerevisiae deletion strains, locus YOR070C, strain gyp1, stronger effect = lower value): 0.984
normalized growth (S. cerevisiae deletion strains, locus YOR080W, strain dia2, stronger effect = lower value): 0.996
normalized growth (S. cerevisiae deletion strains, locus YOR083W, strain WHI5, stronger effect = lower value): 0.987
normalized growth (S. cerevisiae deletion strains, locus YOR106W, strain vam3, stronger effect = lower value): 0.987
normalized growth (S. cerevisiae deletion strains, locus YOR136W, strain idh2, stronger effect = lower value): 0.991
normalized growth (S. cerevisiae deletion strains, locus YOR144C, strain elg1, stronger effect = lower value): 0.986
normalized growth (S. cerevisiae deletion strains, locus YOR184W, strain ser1, stronger effect = lower value): 0.988
normalized growth (S. cerevisiae deletion strains, locus YOR231W, strain MKK1, stronger effect = lower value): 1.03
normalized growth (S. cerevisiae deletion strains, locus YOR265W, strain rbl2, stronger effect = lower value): 1
normalized growth (S. cerevisiae deletion strains, locus YOR270C, strain vph1, stronger effect = lower value): 0.983
normalized growth (S. cerevisiae deletion strains, locus YOR290C, strain snf2, stronger effect = lower value): 1
normalized growth (S. cerevisiae deletion strains, locus YOR316C, strain cot1, stronger effect = lower value): 0.991
normalized growth (S. cerevisiae deletion strains, locus YPL051W, strain arl3, stronger effect = lower value): 0.993
normalized growth (S. cerevisiae deletion strains, locus YPL055C, strain LGE1, stronger effect = lower value): 1.05
normalized growth (S. cerevisiae deletion strains, locus YPL078C, strain atp4, stronger effect = lower value): 0.994
normalized growth (S. cerevisiae deletion strains, locus YPL106C, strain sse1, stronger effect = lower value): 0.977
normalized growth (S. cerevisiae deletion strains, locus YPL240C, strain hsp82, stronger effect = lower value): 0.997
normalized growth (S. cerevisiae deletion strains, locus YPL241C, strain CIN2, stronger effect = lower value): 1.02
normalized growth (S. cerevisiae deletion strains, locus YPL256C, strain CLN2, stronger effect = lower value): 1.05
normalized growth (S. cerevisiae deletion strains, locus YPR119W, strain clb2, stronger effect = lower value): 0.986
normalized growth (S. cerevisiae deletion strains, locus YPR141C, strain kar3, stronger effect = lower value): 0.993
normalized growth (S. cerevisiae deletion strains, locus YPR163C, strain tif3, stronger effect = lower value): 0.982
normalized growth (S. cerevisiae deletion strains, locus YPR167C, strain met16, stronger effect = lower value): 0.988
normalized growth (S. cerevisiae deletion strains, strain wtn01, stronger effect = lower value): 0.998
normalized growth (S. cerevisiae strains, strain wild type, stronger effect = lower value): 1.01
